Activity calls are given as the source filed them. Unless noted, no rule for the calls is given here.

A short description of assay [1]: HepG2 liver cancer cell viability effects, profiling panel, resazurin fluorescence, 24 h, PK04 Diversity Set (AID 1172). Also: test concentration not given here. Conditions: higher = more signal.
Assay [2] can be described thus: basal S. cerevisiae growth modulation, no modifier, primary screen, OD600, strain BY4716, 24 h, basal condition (AID 1173). Particulars: OD600, 24 h, higher = more signal, called active from +8 up or from −8 down.
A short description of assay [3]: MM1S myeloma cell viability, profiling panel, resazurin fluorescence, basal, 24 h, PK04 Diversity Set (AID 1174).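 Also: MM1S multiple myeloma cell line; test concentration not given here.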 Conditions: higher = more signal, called active from +8 up or from −8 down. (In general: Resazurin is reduced to fluorescent resorufin, in cell work by metabolically active cells.)
Assay [4] concerns the target Dihydroorotate dehydrogenase (quinone), mitochondrial (Plasmodium falciparum (isolate 3D7)) (UniProt Q08210). Nature of the assay: PfDHODH enzyme inhibitors, primary screen, biochemical, C-terminal His tag, absorbance 600 nm (AID 1175).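 Also: recombinant parasite enzyme with a five histidine tag at its C terminus; test concentration not given here.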 Particulars: DCIP absorbance 600 nm, higher = more signal, called active from +8 up or from −8 down.
Assay [5] in a line: P. aeruginosa biofilm formation inhibitors, primary screen, strain PAO1, LB-PBS medium, absorbance 600 nm (AID 1176). Also: test concentration not given here. Particulars: P. aeruginosa PAO1 growth/biofilm, A600, 12 h; higher = more signal.
The nature of assay [6]: S. cerevisiae RM11-1a growth modifiers, primary screen, strain RM11-1a, OD600, basal, 24 h (AID 1177).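 Also: cultures grown under basal conditions with no added stressor; test concentration not given here.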 Conditions: OD600, 24 h, higher = more signal, called active from +8 up or from −8 down.
Assay [7] is described as follows: E. coli acrAB mutant growth effects, primary screen, E. coli filamentation inducers, strain DRC39, OD650, 24 h (AID 1178).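 Also: growth measured as culture turbidity by optical density at 650 nm; test concentration not given here.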 Particulars: higher = more signal, called active from +8 up or from −8 down.
Assay [8] in a line: E. coli acrAB mutant growth effects, primary screen, E. coli filamentation inducers, strain DRC39, OD650, 48 h (AID 1179).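 Also: screen aims at cell division blockers that make cells filament.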 Particulars: E. coli DRC39 delta-acrAB growth, higher = more signal, called active from +8 up or from −8 down.
A short description of assay [9]: RPMI8226 myeloma cell viability, profiling panel, resazurin fluorescence, basal, 24 h, PK04 Diversity Set (AID 1180).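 Also: RPMI8826 multiple myeloma cell line at 5000 cells per well; test concentration not given here.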 Conditions: higher = more signal.
Assay [10] has as its target E3 ubiquitin-protein ligase XIAP (Homo sapiens) (UniProt P98170). Nature of the assay: XIAP binders, primary screen, biophysical, small-molecule microarray, fluorescence 635 nm (AID 1181).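 Also: score merges 667 nm emission and signal to noise over triplicate slides.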 Particulars: small-molecule microarray binding, higher = more signal.

Chain of E3 ubiquitin-protein ligase XIAP (Homo sapiens) (P98170 whole entry, looked up): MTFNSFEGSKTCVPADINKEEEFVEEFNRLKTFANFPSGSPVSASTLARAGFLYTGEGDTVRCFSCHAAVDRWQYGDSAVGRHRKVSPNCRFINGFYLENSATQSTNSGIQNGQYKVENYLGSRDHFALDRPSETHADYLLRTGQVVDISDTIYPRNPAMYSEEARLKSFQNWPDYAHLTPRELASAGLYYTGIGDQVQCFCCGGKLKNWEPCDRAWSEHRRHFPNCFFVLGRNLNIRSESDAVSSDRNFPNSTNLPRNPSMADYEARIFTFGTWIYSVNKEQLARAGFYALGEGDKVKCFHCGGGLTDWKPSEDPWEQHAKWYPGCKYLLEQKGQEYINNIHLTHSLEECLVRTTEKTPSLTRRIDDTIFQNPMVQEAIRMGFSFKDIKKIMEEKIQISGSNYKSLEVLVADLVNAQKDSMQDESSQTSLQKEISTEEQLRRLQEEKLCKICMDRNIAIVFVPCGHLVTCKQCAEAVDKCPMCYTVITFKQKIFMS
Chain of Dihydroorotate dehydrogenase (quinone), mitochondrial (Plasmodium falciparum (isolate 3D7)) (Q08210 whole entry, looked up): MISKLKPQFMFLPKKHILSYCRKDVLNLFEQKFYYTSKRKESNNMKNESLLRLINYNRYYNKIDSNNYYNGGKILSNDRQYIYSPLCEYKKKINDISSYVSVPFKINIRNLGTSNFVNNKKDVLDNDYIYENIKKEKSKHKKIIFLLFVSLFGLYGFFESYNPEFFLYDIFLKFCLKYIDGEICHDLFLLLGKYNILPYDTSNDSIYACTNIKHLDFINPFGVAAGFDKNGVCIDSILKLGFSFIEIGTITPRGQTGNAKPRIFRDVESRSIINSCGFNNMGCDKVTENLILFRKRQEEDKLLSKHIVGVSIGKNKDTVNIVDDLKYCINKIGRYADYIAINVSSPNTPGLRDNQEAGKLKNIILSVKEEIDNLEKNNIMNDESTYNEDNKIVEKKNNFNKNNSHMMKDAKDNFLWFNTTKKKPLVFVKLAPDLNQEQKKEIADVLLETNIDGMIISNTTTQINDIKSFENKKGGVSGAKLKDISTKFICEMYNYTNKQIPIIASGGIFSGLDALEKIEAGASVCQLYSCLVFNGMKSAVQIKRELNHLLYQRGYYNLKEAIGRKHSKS

On to `C/C=C/[C@@H](CCn1cc([C@H](O)c2ccccc2)nn1)[Si](C)(C)c1ccc(OC)cc1`, for which the z-score in [1] is 0.121; in assay [2] it was -1.5 (inactive); in assay [3] it was -0.567 (inactive); in assay [5] it was 0.0002 (inactive); in [6], 0.72 (inactive); in [7] it was 0.508 (inactive). The figures for the z-score in assay [8] and in assay [9] were -0.253 (inactive) and -0.472, respectively. The composite z-score was -0.222 (inactive) in [4] and -0.0918 in [10].

On to `O=C1C2C=CC(C(O)c3cccc4ccccc34)N(Nc3ccccc3)C2C(=O)N1c1ccccc1` (stereo not given), for which the z-score is 0.451 in assay [1]; -3.11 (inactive) in assay [2]; 0.0605 (inactive) in assay [3]; 1.6 (inactive) in [5]; -0.0805 (inactive) in assay [6]; -0.148 (inactive) in assay [7]. For the same compound, the z-score was 0.133 (inactive) in assay [8] and -0.0011 in [9]. In addition, the composite z-score in assay [4] is 0.651 (inactive); in assay [10], 0.197.

Take `CC1=C2[C@@H](CCc3ccccc3)OB(O)C[C@@H]2[C@@H]2C(=O)C=CC(=O)[C@@H]2C1`: the z-score in assay [1] was -0.548; in assay [2] it was -17.6 (active); in [3], -1.06 (inactive); in assay [5], 0.589 (inactive); in [6], -0.055 (inactive); in assay [7] it was -0.367 (inactive). The figures for the z-score in [8] and in assay [9] were -0.0244 (inactive) and -1.13, respectively. Besides, the composite z-score was -3.6 (inactive) in assay [4] and 0.0325 in assay [10].

Consider `CCCc1cc2c(n1Cc1ccc(OC)cc1)C(C)C1CN(C(=O)c3ccccc3)C(C)(C(=O)OC)C21` (stereo not given), for which the z-score was -1.34 in assay [1]; 1.08 (inactive) in assay [2]; -1.69 (inactive) in assay [3]; 1.21 (inactive) in assay [5]; 0.864 (inactive) in [6]; -1.09 (inactive) in assay [7]. In addition, the values for the z-score in assay [8] and in [9] were -0.395 (inactive) and -1.7, respectively. For the same compound, the composite z-score is -0.118 (inactive) in [4] and 0.493 in assay [10].

Take `C[N+](C)(C)CCCCCCNC(=O)[C@H]1C[C@H]2C(=O)N3CCC[C@H]3C(=O)N2[C@H]1c1cccc(OCCO)c1`: the z-score is 0.473 in assay [1]; -0.187 (inactive) in assay [2]; -0.41 (inactive) in [3]; -0.13 (inactive) in [5]; -0.637 (inactive) in assay [6]; 0.12 (inactive) in assay [7]. In addition, the figures for the z-score in assay [8] and in [9] were -0.271 (inactive) and -0.767, respectively. Also, the composite z-score is -0.788 (inactive) in assay [4] and 0.135 in assay [10].

On to `C[C@H]1NC(=O)C([C@@H](C)OCc2ccccc2)NC(=O)[C@@]23C(=O)N[C@@H](Cc4ccccc4)C2[C@H](C)[C@@]2(C)O[C@H]2C3/C=C/CC/C=C/CNC1=O` (stereo not given in full), for which the z-score was -1.3 in assay [1]; -0.782 (inactive) in [2]; 0.737 (inactive) in assay [3]; -0.766 (inactive) in [5]; 0.604 (inactive) in assay [6]; 1.36 (inactive) in assay [7]. The z-score in [8] was 0.336 (inactive); in assay [9], 0.189. Further, the composite z-score is 0.855 (inactive) in assay [4] and 0.13 in [10].

With `COCCOC(=O)N1C(=O)[C@@]2(c3cc(C#CCC(C(=O)OC)C(=O)OC)ccc31)[C@H](c1ccc(OCCO)cc1)N1[C@H](c3ccccc3)[C@H](c3ccccc3)OC(=O)[C@H]1[C@@H]2C(N)=O`, the z-score in [1] is 0.331; in [2] it was 1.87 (inactive); in assay [3], -0.22 (inactive); in assay [5], 2.32 (inactive); in assay [6], 2.34 (inactive); in [7], -0.102 (inactive). For the same compound, the z-score in [8] was -0.554 (inactive); in [9], -0.112. Further, the composite z-score is -1.15 (inactive) in assay [4] and 0.049 in assay [10].

`CC(C)(C)N1CC=CC23O[C@@H]4C=CCCOC(=O)C4[C@H]2C(=O)N(CCCO)[C@@H]3C1=O` (stereo not given in full): the z-score was -0.884 in [1]; -0.434 (inactive) in assay [2]; -1.12 (inactive) in assay [3]; -0.193 (inactive) in assay [5]; 0.605 (inactive) in assay [6]; -1.23 (inactive) in [7]. Besides, the z-score in [8] was -1.27 (inactive); in [9], -1.15. For the same compound, the composite z-score in [4] is -3.53 (inactive); in assay [10], -0.263.

As for `CC(C)[Si](C#C[Si](C(C)C)(C(C)C)C(C)C)(O[C@H](C)c1cn(Cc2cccc(Cl)c2)nn1)C(C)C`, the z-score in [1] is 0.205; in [2], 0.916 (inactive); in assay [3], 1.77 (inactive); in [5], 0.444 (inactive); in assay [6], 0.0575 (inactive); in [7], 2.07 (inactive). Moreover, the z-score in assay [8] is 1.52 (inactive); in assay [9] it was 1.68. Moreover, the composite z-score in [4] was 0.621 (inactive); in assay [10] it was -0.205.

With `O=C1C2C=CC(C(O)c3ccccn3)N(Nc3ccccc3)C2C(=O)N1c1ccccc1` (stereo not given), the z-score is 0.458 in [1]; -1.07 (inactive) in assay [2]; -0.702 (inactive) in assay [3]; 0.35 (inactive) in assay [5]; 0.565 (inactive) in [6]; -0.562 (inactive) in [7]. Besides, the z-score was -0.225 (inactive) in [8] and 0.16 in assay [9]. Besides, the composite z-score was 1.06 (inactive) in [4] and 0.109 in assay [10].

In the case of `COC(=O)[C@]1(Cc2ccccc2CN=[N+]=[N-])N=C(c2ccc(OCCCO)cc2)O[C@@H]1c1ccccc1`, the z-score was -2.08 in assay [1]; 1.42 (inactive) in assay [2]; -4.5 (inactive) in assay [3]; 0.948 (inactive) in assay [5]; 3.06 (inactive) in assay [6]; 0.286 (inactive) in assay [7]. For the same compound, the z-score in [8] was -0.865 (inactive); in [9], -5.26. In addition, the composite z-score was 2.51 (inactive) in assay [4] and -0.184 in assay [10].

On to `CC(C)CNC(=O)[C@@]1(C)c2ccccc2C(=O)N(Cc2ccccc2)[C@H]1c1ccc(CO)cc1`, for which the z-score in assay [1] is 0.702; in assay [2], -0.11 (inactive); in [3], -0.0059 (inactive); in [5], -0.273 (inactive); in assay [6] it was -1.07 (inactive); in assay [7], 0.165 (inactive). Also, the values for the z-score in assay [8] and in [9] were -0.185 (inactive) and -0.551, respectively. The values for the composite z-score in assay [4] and in [10] were -0.362 (inactive) and -0.395, respectively.

The values are drawn from PubChem BioAssay.
